Records with an inconclusive call do not appear. Activity calls are given as the source filed them. Calls follow the shape of the dose curve; as a rule, active = well fitted inhibition curve with a large enough effect; inconclusive = small, poorly fitted or top-dose-only effect; inactive = flat fitted curve, though single readings scatter.
Tests used:
Experiment in all cases: qHTS profiling for inhibitors of Plasmodium falciparum proliferation (AID 504749); also: nearly all actives have a fitted effect of over 60% in size
Settings in all cases: P. falciparum in erythrocytes, SYBR Green DNA, 72 h; series mostly up to 28.7 µM
AA1029 = test system: AA1029
Summary of the method: (§1)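 Three-day growth assay of blood-stage parasites in erythrocytes (0.3% parasitemia, 2.5% hematocrit) at 37 C, 5% CO2, quantified by SYBR Green DNA staining after overnight detergent lysis.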

ATS95 = test system: ATS95
Summary of the method: as §1

C2A = test system: C2A
Summary of the method: as §1

CP211 = test system: CP211
Summary of the method: as §1

CP215 = test system: CP215
Summary of the method: as §1

CP217 = test system: CP217
Summary of the method: as §1

CP256 = test system: CP256
Summary of the method: as §1

CP262 = test system: CP262
Summary of the method: as §1

CP266 = test system: CP266
Summary of the method: as §1

CP269 = test system: CP269
Summary of the method: as §1

CP325 = test system: CP325
Summary of the method: as §1

CP329 = test system: CP329
Summary of the method: as §1

DIV17 = test system: DIV17
Summary of the method: as §1

ECU = test system: ECU
Summary of the method: as §1

N140 = test system: N140
Summary of the method: as §1

P93_24 = test system: P93_24
Summary of the method: as §1

PAD = test system: PAD
Summary of the method: as §1

PC15 = test system: PC15
Summary of the method: as §1

PC26 = test system: PC26
Summary of the method: as §1

SC27B = test system: SC27B
Summary of the method: as §1

Measured: Potency
Potency is read from the fitted curve at half-maximal effect.

C[C@@H](Cc1ccc(O)cc1)NC[C@@H](O)c1cc(O)cc(O)c1
inactive: AA1029 | ATS95 | C2A | CP211 | CP215 | CP217 | CP256 | CP262 | CP266 | CP269 | CP325 | CP329 | DIV17 | ECU | N140 | P93_24 | PAD | PC15 | PC26 | SC27B

C[C@@H]1O[C@@H](O[C@H]2C[C@@H](O)[C@@]3(CO)[C@H]4[C@H](O)C[C@]5(C)[C@@H](C6=CC(=O)OC6)CC[C@]5(O)[C@H]4CC[C@@]3(O)C2)[C@@H](O)[C@H](O)[C@H]1O
inactive: AA1029 | ATS95 | C2A | CP211 | CP215 | CP217 | CP256 | CP262 | CP266 | CP269 | CP325 | CP329 | DIV17 | ECU | N140 | P93_24 | PAD | SC27B

C=C[C@@H]1CN2CC[C@H]1C[C@H]2[C@H](O)c1ccnc2ccccc12
active: AA1029 891 nM | ATS95 447 nM | C2A 1410 nM | CP211 953 nM | CP215 757 nM | CP217 1260 nM | CP256 1120 nM | CP262 379 nM | CP266 1510 nM | CP269 1070 nM | CP325 675 nM | CP329 1510 nM | DIV17 379 nM | ECU 199 nM | N140 794 nM | P93_24 447 nM | PAD 501 nM | PC15 224 nM | PC26 426 nM | SC27B 1000 nM

O=C1C[C@@H]2OCC=C3CN4CC[C@]56c7ccccc7N1[C@@H]5[C@@H]2[C@H]3C[C@H]46 (tested in a mixture with another compound)
inactive: PC15 | PC26

— PubChem BioAssay (NCATS)
